# Sampled rows, rich in hits. Any-hit rate of the full collection: about 4.8%.
# DAX1 inh-1 = DAX1 (NR0B1) inhibitors on StAR promoter, primary screen, cell-based, luminescence, SF-1 (NR5A1), full-length DAX-1; HEK293T StAR-luciferase reporter, SF-1/DAX-1 repression relief; inhibition, % at 6.8 µM; AID 652010, 2013; 1.1% of 370,000 active;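 active = inhibition above the mean over all tested compounds plus 3 SD, cut at about 3.6% in these data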;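 note: 0% = DAX-1 cells with DMSO and 100% = cells lacking DAX-1 with DMSO; higher inhibition means more luminescence from relief of DAX-1 repression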
# hcDAF12 agonist = H. contortus DAF-12 nuclear receptor activators, primary screen, cell-based, luminescence, HEK293, lit1-tk-luc reporter. HEK293 hcDAF-12 lit1-tk-luc reporter; 0% DMSO, 100% Δ7-dafachronic acid. 1.4% of 370,000 active. activation, % at 6.8 µM;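 active = activation above the mean of all tested compounds plus 3 SD, cut at about 5.5% in these data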;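 note: 100% = response to 3 µM Δ7-dafachronic acid high control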
# DAX1 inh-2 = DAX1 (NR0B1) inhibitors, primary screen, cell-based, HEK293, Gal4-DAX1, luciferase luminescence | Nuclear receptor subfamily 0 group B member 1 (Homo sapiens), P51843 | HEK293 Gal4-DAX1 luciferase reporter | inhibition, % at 6.75 µM | 0.99% of 340,000 active | AID 504766, 2011;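 active = inhibition above the mean over all tested compounds plus 3 SD, cut at about 4.2% in these data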;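 note: 0% = DAX1-transfected cells with DMSO and 100% = empty-vector control cells with DMSO; inhibition shows as a rise in luminescence from relieved DAX1 repression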
# Target sequence (P51843 207-470 limits assumed): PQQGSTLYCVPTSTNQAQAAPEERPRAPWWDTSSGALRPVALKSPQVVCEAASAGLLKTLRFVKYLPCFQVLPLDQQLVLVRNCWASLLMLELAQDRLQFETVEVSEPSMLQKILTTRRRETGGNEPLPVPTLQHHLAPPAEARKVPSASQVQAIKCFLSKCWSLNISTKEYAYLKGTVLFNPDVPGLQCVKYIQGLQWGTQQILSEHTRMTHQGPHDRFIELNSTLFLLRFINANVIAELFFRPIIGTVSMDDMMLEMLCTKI
# SMARCA2 act = SMARCA2 (BRM) function activators, primary screen, cell-based, luminescence, high throughput. MG213 cells, MMTV-luciferase reporter, dexamethasone, overnight. activation, % at 9.1 µM. 1% of 370,000 active. AID 652017, 2013; in the data active = activation above about 7.8%;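 note: 0% = vehicle wells and 100% = reference activator wells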
# hgDAF-12 ag = H. glycines DAF-12 receptor agonists, primary screen, cell-based, luminescence, HEK293, GAL4 fusion, UAS-luciferase. activation, % at 6.8 µM. 1.8% of 370,000 active. HEK293 GAL4-hgDAF12 UAS-luciferase reporter, agonist luminescence; normalized to butyrate control. AID 687014, 2013. Nuclear hormone receptor DAF-12 (Heterodera glycines), GAL4 fusion;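 active = activation above a cutoff set at the mean of all screened compounds plus 3 SD, cut at about 10% in these data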;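 note: 0% = DMSO wells and 100% = sodium butyrate wells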
# ssDAF-12 act = S. stercoralis DAF-12 nuclear receptor activators, primary screen, cell-based, luminescence, HEK293, GRIP1 co-expression, lit1-tk-luc; HEK293 ssDAF-12/GRIP1 lit1-tk-luc reporter; % of 3 µM dafachronic acid response; activation, % at 6.8 µM; 1% of 370,000 active;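 active = activation above the mean over all tested compounds plus 3 SD, cut at about 0.9% in these data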;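 note: 0% = DMSO-only wells and 100% = 3 µM delta7-dafachronic acid wells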
# Active calls of the source: *; x = no result given; ! = a repeat was not active.
SMILES,DAX1 inh-1,hcDAF12 agonist,DAX1 inh-2,SMARCA2 act,hgDAF-12 ag,ssDAF-12 act
COc1ccc(N/C=C/C(=O)C(F)(F)F)cc1,0,-1,0,-2,-1,-1
C=C(C)Cn1c(SCC(=O)N/N=C/c2c(O)ccc3ccccc23)nc2ccccc2c1=O,0,6.0*,1,-2,0,1
COc1ccc(N(C(C)C(=O)N/N=C/c2ccc(OCC(C)C)cc2)S(C)(=O)=O)cc1 (configuration not stated),0,-1,0,-3,-1,-1
CC(C)(C)C(=O)NCCN1C(=O)S/C(=C\c2ccc([N+](=O)[O-])cc2)C1=O,-1,-2,-1,2,12*,-1
CCCN(CCC)c1nc(Cl)nc(NCc2ccco2)n1,1,-1,1,-1,-2,-1
Cc1cccc(N=c2oc3cc(O)ccc3cc2C(N)=O)c1,3,3,2,1,12*,0
CCOc1ccc(-c2cn3ccccc3n2)cc1[N+](=O)[O-],1,1,2,4,11*,0
COc1ccc(C2C(C(N)=O)=C(C)Nc3nc(CCCO)nn32)cc1 (configuration not stated),0,-1,0,-1,2,-1
CN(C)/C=N/c1ncn(-c2ncc(C(F)(F)F)cc2Cl)n1,1,4,4.4*,1,8,-1
O=[N+]([O-])c1cc(S(=O)(=O)Nc2ccccc2)ccc1NCc1ccccc1,0,0,0,-3,0,-2
CCOc1ccc(C(=O)N2CCN(S(=O)(=O)c3ccc4c(c3)OCCO4)CC2)cc1OCC,3,0,4,-2,1,0
CSc1nc(-c2ccccc2)cn1-c1ccc(NC(C)=O)cc1,1,3,-1,4,5,-1
COc1ccc(NC(=O)N2CCCCC2c2cccnc2)cc1 (configuration not stated),1,5.6*,0,-2,11*,0
Oc1ccc(C=Nc2ccc(N3CCOCC3)cc2)c(O)c1,0,-3,-1,-3,-2,-1
COC(=O)c1cc(NC(=O)c2ccc(Cn3cc(Cl)cn3)o2)cc(C(=O)OC)c1,-1,0,0,-3,3,-1
Cc1ccc(NC(=O)c2csc(-c3ccccc3)c2C)cc1,4.3*,3,0,-2,6,-1
O=[N+]([O-])c1cccc(N=Nc2ccc(O)cc2O)c1,1,2,0,-4,1,-2
CCOc1cnc(C(=O)NNC(=O)C(Br)C(C)C)o1 (configuration not stated),-1,2,7.8*,0,-1,-1
CCCn1nnc(NC(=O)c2cc(Br)ccc2OC)n1,0,-1,1,-2,1,1.1*
CN1CCc2c(sc3nc(SCC(N)=O)n(-c4ccc(Cl)cc4)c(=O)c23)C1,-1,4,1,-1,2,1
NC(=O)COc1c(-c2ccccc2)oc2ccccc2c1=O,0,-1,0,-1,1,-2
COC(=O)c1ccc2nc(C3CCCCC3)c(Cc3ccccc3)n2c1,1,5.9*,x,-2,3,0
CC1CC(=O)c2cnc(Nc3cccc(C(F)(F)F)c3)nc2C1 (configuration not stated),0,0,3,0,0,-1
Cc1oc(-c2ccccc2Cl)nc1CS(=O)CC(=O)NCc1ccco1 (configuration not stated),0,0,1,0,1,-1
O=C(Nc1nc2c(c(=O)[nH]1)CCCC2)C1CC1,0,-1,0,0,0,-1
SMILES,DAX1 inh-1,hcDAF12 agonist,DAX1 inh-2,SMARCA2 act,hgDAF-12 ag,ssDAF-12 act
O=[N+]([O-])c1ccccc1S(=O)(=O)Nc1cccc(-c2ccc(N3CCCC3)nn2)c1,2,1,0,-1,3,-1
C/C(=N\NC(=O)c1ccco1)c1cc2ccccc2o1,1,3,2,3,8,0
COC(=O)C1=C(C)N(Cc2cccc(C(F)(F)F)c2)C(=NCC2CC2)NC1c1cccc(F)c1 (configuration not stated),1,-2,x,-7,-2,0
C/C(=N\NC(=O)c1ccc(F)cc1)c1ccc(NC(=O)Cc2ccccc2)cc1,4.1*,3,1,5,7,-1
O=c1c(-c2cccs2)nc2ccccc2n1C(c1ccccn1)c1nc2ccccc2[nH]1 (configuration not stated),3,2,x,5,12*,0
Nc1ccccc1-c1nc2ccccc2[nH]1,4.0*,2,3,3,11*,-1
CC1CCC(NC(=O)CCNC(=O)c2ccc(Br)cc2)CC1 (configuration not stated),4.3*,2,1,-1,10,0
Cc1ccc(NC(=O)c2cc(-c3ccc(F)cc3)on2)cc1C,0,-2,6.1*,2,1,-2
Cc1ccc(C2(C)NC(=O)N(CC(=O)Nc3ccccc3N3CCCCC3)C2=O)cc1 (configuration not stated),-2,-1,-1,-2,-2,-1
CCCCNc1nc2c(S(=O)(=O)c3ccccc3)nnn2c2ccccc12,1,3,0,2,2,-1
COc1ccccc1OCC(=O)OC/C(O)=C(\C#N)c1nc2ccccc2[nH]1,-1,-1,0,3,-6,-1
Cc1cc(C(=O)NCCCN(C)C)c2ccccc2n1,0,-1,2,0,0,-1
COCCNC(=O)CN(C(=O)CCC(=O)Nc1ccccn1)c1ccc(OC)cc1,0,-2,5.0*,-2,3,-1
CCOC(=O)CCC(=O)N1CCNC(=O)C1,0,5.6*,2,-1,0,-2
CC1(C(=O)O)CC(C)(C(=O)O)CC(C)(C(=O)O)C1 (configuration not stated),0,-1,2,0,0,0
Cc1nnc(-c2cccc(C(F)(F)F)c2)nc1N1CCOCC1,4.3*,1,-1,1,1,-2
Clc1ccc(-c2csc(N/N=C/c3ccco3)n2)cc1,0,2,6.2*,2,4,-1
